Holding throughout (assay): log2 fold change, soluble protein after heating vs DMSO (PISA); higher = thermal stabilisation; K562 cells, 10 uM, 30 min; active = over 0.2 and 3.5 SD of the protein, either way, in both replicates (recomputed)
Compound in one assay: Cc1ccc(NC(=O)c2ccc(CN3CC[C@H](N(C)C)C3)c(C(F)(F)F)c2)cc1Nc1nccc(-c2cncnc2)n1 [bafetinib]
The procedure, abridged:
(§1)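 K562 cells at 2×10^6 cells/mL were exposed to 10 μM compound for 30 min, then aliquots were heated for 3 min across 48°C-58°C, pooled, and extracted in PBS containing 0.5% NP-40 at 4°C. The supernatant after 21,000xg for 90 min was taken as soluble protein and measured by TMTpro 16plex LC-MS/MS with channel sums equalised. Thermal stability is reported relative to control samples, with values from duplicates. Fold changes are given on a log2 scale.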

Compound in assay [1]: Cc1cccc(CC(=O)N2CCc3c2ccc(-c2cn(C)c4ncnc(N)c24)c3F)n1
The method in brief:
as §1

Compound in the next assay: Cc1cn(-c2cc(NC(=O)c3ccc(C)c(Nc4nccc(-c5cccnc5)n4)c3)cc(C(F)(F)F)c2)cn1 [nilotinib]
The method in brief: as §1

Compound in assay [2]: Cc1nc(Nc2n[nH]c3c2CN(C(=O)N[C@H](CN(C)C)c2ccccc2)C3(C)C)c2sccc2n1
The procedure, abridged: as §1

Compound in a further assay: Cc1nc(Nc2ncc(C(=O)Nc3c(C)cccc3Cl)s2)cc(N2CCN(CCO)CC2)n1 [dasatinib]
The method in brief:
as §1

Compound in assay [3]: Cc1ncc(-c2ccnc(Nc3ccc(S(C)(=O)=O)cc3)n2)n1C(C)C
The method in brief:
as §1

Compound in assay [4]: Cn1cc(-c2ccc3c(c2)CCN3C(=O)Cc2cccc(C(F)(F)F)c2)c2c(N)ncnc21
The procedure, abridged:
as §1

Compound in assay [5]: Cn1cc(-c2ccc3nnc(C(F)(F)c4ccc5ncccc5c4)n3n2)cn1
The procedure, abridged: as §1

Compound in the next assay: Cn1cncc1[C@@](N)(c1ccc(Cl)cc1)c1ccc2c(c1)c(-c1cccc(Cl)c1)cc(=O)n2C [tipifarnib]
The procedure, abridged: as §1

Compound in a further assay: FC(F)(F)c1ccc(/C=C/c2nc(COc3ccc(CCCCn4ccnn4)cc3)co2)cc1 [mubritinib]
The procedure, abridged: as §1

About 7,900 targets were measured; listed, in parts, are those with a hit and a random draw of the rest. About 0.6% of all pairs of compound and target were hits. Unmarked numbers belong to inactive results.

Sequence of UniProt Q8IXH7 (Q8IXH7 whole entry, looked up): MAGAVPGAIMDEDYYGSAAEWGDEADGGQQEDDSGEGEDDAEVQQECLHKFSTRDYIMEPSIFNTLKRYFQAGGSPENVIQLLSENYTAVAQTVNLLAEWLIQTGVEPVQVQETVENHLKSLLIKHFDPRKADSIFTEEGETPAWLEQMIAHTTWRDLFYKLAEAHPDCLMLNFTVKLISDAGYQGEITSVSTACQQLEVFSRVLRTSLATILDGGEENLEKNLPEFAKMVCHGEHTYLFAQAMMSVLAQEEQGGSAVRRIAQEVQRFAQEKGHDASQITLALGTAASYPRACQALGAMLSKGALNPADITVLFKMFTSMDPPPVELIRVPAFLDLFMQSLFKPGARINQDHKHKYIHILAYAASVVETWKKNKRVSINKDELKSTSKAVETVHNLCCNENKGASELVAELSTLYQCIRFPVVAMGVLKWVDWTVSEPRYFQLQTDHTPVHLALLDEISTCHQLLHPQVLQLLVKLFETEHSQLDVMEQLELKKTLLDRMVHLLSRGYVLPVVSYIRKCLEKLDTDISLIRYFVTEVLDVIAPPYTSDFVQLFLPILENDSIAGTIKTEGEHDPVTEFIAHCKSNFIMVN
Sequence of UniProt Q92621 (Q92621 whole entry, looked up): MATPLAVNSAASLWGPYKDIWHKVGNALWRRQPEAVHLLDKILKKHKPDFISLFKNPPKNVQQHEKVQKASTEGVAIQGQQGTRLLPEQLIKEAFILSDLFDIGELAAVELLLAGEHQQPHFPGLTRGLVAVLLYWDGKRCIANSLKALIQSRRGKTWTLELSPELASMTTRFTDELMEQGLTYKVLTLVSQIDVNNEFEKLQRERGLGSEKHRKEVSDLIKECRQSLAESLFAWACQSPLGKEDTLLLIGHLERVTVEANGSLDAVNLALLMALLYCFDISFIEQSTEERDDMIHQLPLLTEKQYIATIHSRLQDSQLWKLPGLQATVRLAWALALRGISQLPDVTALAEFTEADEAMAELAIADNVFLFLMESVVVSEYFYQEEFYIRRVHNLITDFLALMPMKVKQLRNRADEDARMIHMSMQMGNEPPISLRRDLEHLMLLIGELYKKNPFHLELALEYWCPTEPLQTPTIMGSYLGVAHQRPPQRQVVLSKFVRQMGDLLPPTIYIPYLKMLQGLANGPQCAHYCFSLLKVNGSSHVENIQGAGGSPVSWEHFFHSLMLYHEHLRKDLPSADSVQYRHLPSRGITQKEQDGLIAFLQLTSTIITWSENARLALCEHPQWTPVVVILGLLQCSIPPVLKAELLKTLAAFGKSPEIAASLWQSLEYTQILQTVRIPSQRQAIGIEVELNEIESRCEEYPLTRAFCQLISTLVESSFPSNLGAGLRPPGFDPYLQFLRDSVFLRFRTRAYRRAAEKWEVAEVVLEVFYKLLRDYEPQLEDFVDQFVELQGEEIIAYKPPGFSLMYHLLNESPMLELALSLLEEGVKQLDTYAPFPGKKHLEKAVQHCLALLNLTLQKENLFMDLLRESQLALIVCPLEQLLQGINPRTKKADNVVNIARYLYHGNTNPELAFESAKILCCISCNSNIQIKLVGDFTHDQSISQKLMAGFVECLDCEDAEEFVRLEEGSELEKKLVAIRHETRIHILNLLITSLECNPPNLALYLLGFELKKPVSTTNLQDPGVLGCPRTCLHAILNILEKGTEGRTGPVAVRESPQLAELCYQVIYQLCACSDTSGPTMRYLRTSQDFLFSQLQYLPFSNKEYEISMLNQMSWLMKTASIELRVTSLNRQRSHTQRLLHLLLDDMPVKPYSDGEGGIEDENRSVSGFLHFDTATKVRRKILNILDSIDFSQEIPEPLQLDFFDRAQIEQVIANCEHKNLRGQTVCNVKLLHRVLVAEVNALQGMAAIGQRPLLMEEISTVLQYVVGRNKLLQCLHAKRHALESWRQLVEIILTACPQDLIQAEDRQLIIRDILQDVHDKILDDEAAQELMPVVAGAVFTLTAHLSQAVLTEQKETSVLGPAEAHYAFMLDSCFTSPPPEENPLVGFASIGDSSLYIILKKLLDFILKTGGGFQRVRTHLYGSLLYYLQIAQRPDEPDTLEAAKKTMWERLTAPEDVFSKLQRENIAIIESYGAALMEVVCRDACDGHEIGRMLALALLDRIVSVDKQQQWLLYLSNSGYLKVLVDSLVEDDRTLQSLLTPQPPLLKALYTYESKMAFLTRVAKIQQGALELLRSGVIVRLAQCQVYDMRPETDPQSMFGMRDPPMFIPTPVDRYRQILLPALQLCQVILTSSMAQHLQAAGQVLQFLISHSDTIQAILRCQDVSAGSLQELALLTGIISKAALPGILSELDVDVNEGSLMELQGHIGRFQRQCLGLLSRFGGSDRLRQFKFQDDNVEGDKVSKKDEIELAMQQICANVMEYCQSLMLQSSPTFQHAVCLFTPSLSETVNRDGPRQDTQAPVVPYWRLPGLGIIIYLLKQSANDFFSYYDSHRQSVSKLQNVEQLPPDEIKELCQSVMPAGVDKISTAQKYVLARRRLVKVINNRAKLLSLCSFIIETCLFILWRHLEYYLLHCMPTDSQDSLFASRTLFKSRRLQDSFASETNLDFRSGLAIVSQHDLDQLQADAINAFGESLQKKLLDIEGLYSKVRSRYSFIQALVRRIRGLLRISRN
Sequence of UniProt Q9BT67 (Q9BT67 whole entry, looked up): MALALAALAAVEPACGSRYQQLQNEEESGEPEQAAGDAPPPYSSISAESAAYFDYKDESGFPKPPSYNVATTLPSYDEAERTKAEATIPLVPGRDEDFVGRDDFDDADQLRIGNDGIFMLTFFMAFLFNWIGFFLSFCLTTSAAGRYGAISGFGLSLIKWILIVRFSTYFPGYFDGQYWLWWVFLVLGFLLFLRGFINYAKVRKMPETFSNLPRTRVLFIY
Sequence of UniProt Q9HCE1 (Q9HCE1 whole entry, looked up): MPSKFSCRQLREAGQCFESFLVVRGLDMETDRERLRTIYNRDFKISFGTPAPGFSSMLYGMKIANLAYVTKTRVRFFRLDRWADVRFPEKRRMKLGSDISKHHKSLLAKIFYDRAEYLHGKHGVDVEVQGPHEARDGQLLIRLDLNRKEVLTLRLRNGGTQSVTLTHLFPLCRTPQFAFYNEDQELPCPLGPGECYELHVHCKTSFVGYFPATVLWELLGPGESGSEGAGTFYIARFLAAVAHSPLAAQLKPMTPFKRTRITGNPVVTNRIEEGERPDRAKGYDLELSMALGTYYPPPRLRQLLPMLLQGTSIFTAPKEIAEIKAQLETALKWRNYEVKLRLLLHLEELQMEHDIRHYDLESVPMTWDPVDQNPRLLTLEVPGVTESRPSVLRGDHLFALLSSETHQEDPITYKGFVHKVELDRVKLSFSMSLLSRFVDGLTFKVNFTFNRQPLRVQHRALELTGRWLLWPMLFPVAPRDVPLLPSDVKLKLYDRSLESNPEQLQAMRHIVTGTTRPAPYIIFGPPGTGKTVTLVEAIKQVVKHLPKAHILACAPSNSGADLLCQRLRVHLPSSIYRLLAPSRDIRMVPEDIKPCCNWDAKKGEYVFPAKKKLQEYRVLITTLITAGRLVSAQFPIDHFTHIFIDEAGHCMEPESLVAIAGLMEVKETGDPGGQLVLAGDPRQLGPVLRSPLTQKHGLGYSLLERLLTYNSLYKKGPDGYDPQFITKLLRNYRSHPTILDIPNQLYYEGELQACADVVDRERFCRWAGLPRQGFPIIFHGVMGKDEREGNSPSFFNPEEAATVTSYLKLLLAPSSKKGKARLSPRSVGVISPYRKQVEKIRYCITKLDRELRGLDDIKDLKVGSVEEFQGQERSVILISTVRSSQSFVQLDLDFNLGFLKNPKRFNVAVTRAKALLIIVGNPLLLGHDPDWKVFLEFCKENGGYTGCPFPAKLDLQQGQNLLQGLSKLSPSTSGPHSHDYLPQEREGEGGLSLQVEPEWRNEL
Sequence of UniProt P56556 (P56556 whole entry, looked up): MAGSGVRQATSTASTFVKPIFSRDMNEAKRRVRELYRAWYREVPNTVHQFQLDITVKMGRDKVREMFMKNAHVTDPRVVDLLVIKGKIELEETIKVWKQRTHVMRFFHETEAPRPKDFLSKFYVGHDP
Sequence of UniProt Q9BS92 (Q9BS92 whole entry, looked up): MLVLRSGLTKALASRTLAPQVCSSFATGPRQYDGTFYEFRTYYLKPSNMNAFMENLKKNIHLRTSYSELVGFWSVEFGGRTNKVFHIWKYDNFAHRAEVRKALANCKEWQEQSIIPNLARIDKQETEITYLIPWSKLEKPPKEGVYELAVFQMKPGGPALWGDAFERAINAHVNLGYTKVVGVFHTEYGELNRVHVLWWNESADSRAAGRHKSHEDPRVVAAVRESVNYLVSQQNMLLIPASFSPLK
Sequence of UniProt Q8N5F7 (Q8N5F7 whole entry, looked up): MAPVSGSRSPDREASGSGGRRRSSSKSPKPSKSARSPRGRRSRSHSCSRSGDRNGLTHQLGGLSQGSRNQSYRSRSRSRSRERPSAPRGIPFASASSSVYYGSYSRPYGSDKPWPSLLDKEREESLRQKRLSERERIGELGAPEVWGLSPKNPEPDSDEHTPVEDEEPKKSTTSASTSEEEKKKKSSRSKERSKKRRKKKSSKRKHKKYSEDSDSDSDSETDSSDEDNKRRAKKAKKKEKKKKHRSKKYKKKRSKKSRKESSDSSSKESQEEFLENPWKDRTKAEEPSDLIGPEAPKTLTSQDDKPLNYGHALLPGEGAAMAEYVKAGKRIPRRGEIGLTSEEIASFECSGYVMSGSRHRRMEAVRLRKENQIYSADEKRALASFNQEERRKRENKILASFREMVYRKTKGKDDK
Sequence of UniProt P40261 (P40261 whole entry, looked up): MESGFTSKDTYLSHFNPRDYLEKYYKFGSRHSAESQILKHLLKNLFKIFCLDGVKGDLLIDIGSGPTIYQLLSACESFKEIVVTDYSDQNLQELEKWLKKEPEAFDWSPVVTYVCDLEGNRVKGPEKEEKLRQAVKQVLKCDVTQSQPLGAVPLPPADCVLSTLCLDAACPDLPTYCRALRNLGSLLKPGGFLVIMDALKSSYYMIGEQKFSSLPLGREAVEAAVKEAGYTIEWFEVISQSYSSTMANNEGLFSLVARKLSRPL

Take MRPS5 (UniProt P82675): the log2 fold change with bafetinib was 0.153; in assay [1], 0.159; with nilotinib, -0.287; in [2] it was 0.118; in the assay with dasatinib, -0.073; in assay [3], 0.067. The log2 fold change in assay [4] was 0.039; in [5], 0.087; with tipifarnib, -0.13; with mubritinib, 0.22.

Consider MOV10 (UniProt Q9HCE1), for which the log2 fold change is 0.068 with bafetinib; 0 in assay [1]; 0.035 with nilotinib; 0.041 in [2]; 0.111 with dasatinib; 0.068 in assay [3]. For the same target, the log2 fold change in [4] is -0.055; in assay [5], -0.101; in the assay with tipifarnib, 0.091; in the assay with mubritinib, -0.014.

For NKAP (UniProt Q8N5F7), the log2 fold change with bafetinib is -0.016; in assay [1], -0.081; in the assay with nilotinib, 0.059; in [2] it was -0.792 (active); with dasatinib it was 0.086; in [3] it was 0.015. In addition, the log2 fold change is -0.033 in [4], -0.253 in [5], -0.138 in the assay with tipifarnib and -0.169 in the assay with mubritinib.

Take MT-ND2 (UniProt P03891): the log2 fold change with bafetinib was 0; in assay [1], -0.173; with nilotinib, -0.006; in [2], 0.018; in the assay with dasatinib it was -0.459 (active); in assay [3], -0.171. Also, the log2 fold change in assay [4] is 0.279; in assay [5], 0.11; in the assay with tipifarnib, 0.383; with mubritinib, -0.01.

For NA, A0A494C071, the log2 fold change with bafetinib was -1.12 (active); in assay [1], -0.057; with nilotinib, 0.074; in [2], 0.329; with dasatinib, 0.029; in [3] it was -0.439. For the same target, the log2 fold change was 0.001 in assay [4] and 0.094 in the assay with mubritinib.

In the case of NELFCD (UniProt Q8IXH7), the log2 fold change in the assay with bafetinib is 0.116; in assay [1], -0.111; in the assay with nilotinib it was -0.233; in assay [2], -0.003; with dasatinib, -0.158; in assay [3], 0.064. For the same target, the log2 fold change is 0.061 in assay [4] and 0.035 with tipifarnib.

On to NQO1 (UniProt P15559), for which the log2 fold change with bafetinib was 0.025; in [1] it was 0.365 (active); with nilotinib, -0.001; in assay [2], 0.003; in the assay with dasatinib, -0.033; in assay [3], -0.022. Also, the log2 fold change in assay [4] is 0.049; in assay [5] it was 0.291 (active); with tipifarnib, -0.089; with mubritinib, 0.025.

Consider MYH16 (UniProt Q9H6N6), for which the log2 fold change in the assay with bafetinib was 0.482; in assay [1], 0.303; with nilotinib, 0.061; in assay [2], 0.062; in [3] it was 0.088; in assay [4] it was 0.068. The log2 fold change with tipifarnib is -0.248; with mubritinib it was -0.025.

With MRPS16 (UniProt Q9Y3D3), the log2 fold change was 0.192 in the assay with bafetinib; 0.151 in [1]; -0.187 with nilotinib; 0.009 in [2]; -0.053 in [3]; 0.049 in assay [4]. Moreover, the log2 fold change in [5] was 0.092; in the assay with tipifarnib, -0.094; with mubritinib, 0.16.

Consider NIPSNAP3B (UniProt Q9BS92), for which the log2 fold change with bafetinib is -0.085; in assay [1], -0.054; in the assay with nilotinib, -0.029; in assay [2] it was 0.01; with dasatinib, -0.044; in [3] it was 0.013. The log2 fold change in assay [4] is 0.109; with tipifarnib, -0.018; in the assay with mubritinib, 0.083.

As for NDUFA6 (UniProt P56556), the log2 fold change in the assay with bafetinib was 0.128; in assay [1], 0.301; with nilotinib, -0.151; in assay [2] it was 0.021; in the assay with dasatinib, -0.088; in assay [3], 0.027. Also, the log2 fold change in assay [4] was 0.089; in assay [5], 0.081; with tipifarnib it was -0.173; in the assay with mubritinib, 0.184.

Take NAP1L1 (UniProt B7Z9C2): the log2 fold change is -0.11 with bafetinib; -0.249 in assay [1]; -0.011 with nilotinib; -0.002 in [2]; -0.347 with dasatinib; -0.043 in assay [3]. The log2 fold change with mubritinib was 0.049.

In the case of NDFIP1 (UniProt Q9BT67), the log2 fold change with bafetinib was -0.137; in assay [1] it was -0.08; in the assay with nilotinib, -0.214; in [2], 0.354; with dasatinib, 0.039; in [3], 0.225. For the same target, the log2 fold change is -0.038 in [4], -0.072 in assay [5] and -0.024 with mubritinib.

As for NUP205 (UniProt Q92621), the log2 fold change in the assay with bafetinib is -0.052; in [1], 0; in the assay with nilotinib, -0.042; in assay [2], -0.025; in the assay with dasatinib it was -0.133; in assay [3] it was -0.004. The log2 fold change in [4] was -0.005; in assay [5] it was -0.052; with tipifarnib, -0.072; with mubritinib it was 0.017.

NNMT (UniProt P40261): the log2 fold change in the assay with bafetinib is -0.038; in assay [1], 0.068; with nilotinib it was 0.015; in assay [2] it was 0.005; with dasatinib, 0.037; in [3], -0.021. In addition, the log2 fold change in assay [4] is 0.052; with tipifarnib, -0.002; in the assay with mubritinib it was 0.094.

Values taken from the supplement of paper PMC10849652.
